These results are taken from ChEMBL document CHEMBL4888484, “Replenishing the malaria drug discovery pipeline: Screening and hit evaluation of the MMV Hit Generation Library 1 (HGL1) against asexual blood stage Plasmodium falciparum ,using a nano luciferase reporter read-out” (2022).

The whole screen tested about 4,800 compounds, of which about 420 (8.8%) showed an effect of 50% or more. The sample holds strong results, similar compounds and a random draw of the others, so the mix is not that of the screen. Where a SMILES comes first, the peptide text is derived from it. The star is where a group is joined. NHPhenethyl = c1ccc(CCN*)cc1

The test system of the assay is Plasmodium falciparum. In words: Confirmatory screen in NF54 nanoGlo assay, in single point, at 2uM, 72h. Format: functional, Erythrocyte. The following applies: timepoint 72 hour.
Turning to `COc1cc2c(cc1OC)CN(c1noc(-c3ccccc3)n1)CC2`, the “% Inhibition” value came to -5%.

As for `O=C(Oc1cccc2cccnc12)c1ccc(-c2ccccc2)cc1`, the “% Inhibition” value is listed as 2%.

Turning to `Cc1ccc(Cn2c(=O)c(C(=O)NCc3ccc4c(c3)OCO4)nn(-c3ccc(C(C)C)cc3)c2=O)cc1`, the “% Inhibition” value is 64%.

As for `O=C(Nc1cc(N2CCCS2(=O)=O)ccc1O)c1cccc(Oc2cccc(C(F)(F)F)c2)c1`, the “% Inhibition” value is reported as 100%.

For the compound `O=C1NC(=O)C2(CCN(C(=O)C3CC4CCC3C4)CC2)N1` (configuration not stated), the “% Inhibition” value is given as -7%.

For the compound `CC(C)c1nc(C(=O)Nc2ccccc2CN2CCNC2=O)cs1`, the “% Inhibition” value was found to be 3%.

As for `COc1ccc(S(=O)(=O)N(C2CCCCC2)C2CCCCC2)cc1`, the “% Inhibition” value came out at -11%.

As to `Fc1ccc(-c2csc(N3CCC[C@H](c4cn[nH]c4)C3)n2)cc1`, the “% Inhibition” value was -1%.

For `COc1ccc(NC(=O)Cn2c(C(F)(F)F)nc3cc4c(cc32)OCCCO4)cc1`, the “% Inhibition” value is recorded as 4%.

With `Cc1c(C)n(C[C@H](O)Cn2c(C(F)(F)F)nc3ccccc32)c2c(Cl)cccc12`, the “% Inhibition” value is given as -6%.

Take `Clc1cccc(N2CCN(Cc3ccc(OC4CCNCC4)cc3)CC2)c1`: the “% Inhibition” value turned out to be 27%.

As to `CCN1CCN(c2cccc(NC(=O)c3ccc4[nH]c5ccccc5c(=O)c4c3)c2)CC1`, the “% Inhibition” value is given as 93%.

With `O=C(Cn1cnc2ccc(Cl)cc2c1=O)NCc1ccc2c(c1)OCO2`, the “% Inhibition” value is listed as -5%.

Consider `COc1ccc2c(c1)OC13CCN(C)CC1C2C(C(=O)c1ccccc1OC)C(=O)N3` (configuration not stated), for which the “% Inhibition” value is 57%.

On to `CCn1nccc1C(=O)N1CC[C@H](CC(=O)NCc2ccncc2)C1`, for which the “% Inhibition” value is on record as -6%.

Turning to `Cc1ccc(C(=O)Nc2c(C(N)=O)sc3nc(C(F)F)cc(C4CC4)c23)cc1`, the “% Inhibition” value is -16%.

For `O=C(NCCN1CCCC1)c1ccc2nc(-c3ccc(Cl)cc3)cn2c1`, the “% Inhibition” value turned out to be 18%.

In the case of `Cc1ccc(-c2cc(O)cc(CC[C@H]3CCCCN3)c2)c(C)n1`, the “% Inhibition” value turned out to be 53%.

Turning to `O=C(O)c1cc(N2CCC(Cc3ccccc3)CC2)ccc1NC(=O)C1CCC1`, the “% Inhibition” value is given as -14%.

Consider `Cc1ccc(NC(=O)CN2CCC3(CC2)NC(c2ccc(OC(F)(F)F)cc2)=NO3)c(C)c1`, for which the “% Inhibition” value is -5%.

On to `COc1cc(C(=O)Nc2[nH]c(=O)ncc2F)ccc1Cl`, for which the “% Inhibition” value came to 81%.

For `COC1CCCC1NC(=O)Nc1ncc(Br)cc1C` (configuration not stated), the “% Inhibition” value was 74%.

Regarding `CCC(CC)C(=O)Nc1cc(C2CC2)nn1-c1nc(-c2ccccc2)cc(=O)[nH]1`, the “% Inhibition” value is given as 50%.

Regarding `CC(Oc1ccc2c(c1)C(c1ccccc1)N(Cc1ccccc1F)CC2)C(=O)NC1CC1` (configuration not stated), the “% Inhibition” value was 56%.

`CCN(CCN(C)C)C(=O)c1cccc(-c2ccc3nccc(N)c3c2)c1`: the “% Inhibition” value amounted to 70%.

For `O=S(=O)(c1ccccc1)N1CCN(S(=O)(=O)c2ccc(Cl)cc2)C1`, the “% Inhibition” value was 2%.

As for `O=C(Nc1ccn(Cc2cccnc2)n1)c1ccc(-c2ccccc2F)o1`, the “% Inhibition” value was -2%.

For `CCc1ccc(CNC(=O)C2(N3CCOCC3)CCC2)s1`, the “% Inhibition” value was -5%.

Regarding `O=C(Nc1ccc(-n2cncn2)cn1)c1cscn1`, the “% Inhibition” value is -18%.

For the compound `CCOC1CC2(CCN(Cc3cc(Cl)c(OC)cc3Cl)C2)C1` (configuration not stated), the “% Inhibition” value worked out at 1%.

With `CC(=O)Nc1cccc(C#CCN2CCN(c3ccc(F)cc3)CC2)c1`, the “% Inhibition” value was -5%.

As for `Cc1ccc(Cn2ccn3nc(-c4ccc5c(c4)OCO5)cc3c2=O)cc1C`, the “% Inhibition” value was -9%.

In the case of `COc1ccc(CCc2nnc(NC(=O)Cc3c(C)noc3C)[nH]2)cc1OC`, the “% Inhibition” value is 15%.

With `CC(C)(C)OC(=O)NC1CCCN(CC2CN(c3ccc(F)cc3)C(=O)O2)C1` (configuration not stated), the “% Inhibition” value is -8%.

For `CCCn1c(C)cnc1C1CN(S(=O)(=O)c2ccc(C)c(F)c2)C1`, the “% Inhibition” value is -6%.

In the case of `CC(C)CN(CC(C)(C)C)C(=O)c1cc[nH]n1`, the “% Inhibition” value is given as -6%.

Consider `Cc1ccc(S(=O)(=O)N2CC[C@H](CC(=O)NCc3ccccc3)C2)cc1C`, for which the “% Inhibition” value is given as -16%.

For `CCOc1ccc(NC(=O)Cn2cnc3c(-c4cccc(OC)c4)cn(C)c3c2=O)cc1`, the “% Inhibition” value was -1%.

`Cc1ccnc2nc(C(=O)N(C)c3ccc(Cl)cn3)nn12`: the “% Inhibition” value is given as 16%.

In the case of `COc1ccc(OC)c(NC(=O)Cn2cnc3nc(N4CCOCC4)ncc3c2=O)c1`, the “% Inhibition” value is recorded as 8%.

In the case of `CC(N)C(=O)NC(C)C(=O)NCCc1ccccc1` (stereo not drawn) (H-Ala-Ala-NHPhenethyl; configuration not given here), the “% Inhibition” value is on record as -5%.

With `Cc1nc2c(Oc3ccccc3)cccc2c2c1CCN2c1ccc(OC(F)(F)F)cc1`, the “% Inhibition” value turned out to be -17%.

`C[C@H]1CCN(c2nc(-c3ccccn3)nc3c2CCC3)C1`: the “% Inhibition” value was 91%.

Turning to `COc1cccc(NC(=O)c2ccc3c(c2)N(C)[C@@H]2CCCCCN2C3=O)c1`, the “% Inhibition” value is 5%.

For `COc1ccc(-[n+]2c(-c3ccccc3)cn3c2CCC3)cc1`, the “% Inhibition” value stood at 77%.

Turning to `CCNC(=O)N1CCCC[C@@]1(C)c1noc(-c2ccc(F)cc2)n1`, the “% Inhibition” value is given as 5%.

With `CCn1nccc1C(=O)NC1CCN(c2nnc3ccc(Cl)cn23)CC1`, the “% Inhibition” value was 0%.

On to `CC(C)(C)OC(=O)N1CCC[C@H]1C(=O)n1ccnc1`, for which the “% Inhibition” value was -2%.

For the compound `COc1ccc(N2CCN(C(=O)c3ccc(F)cc3)[C@@H](C)C2=O)cc1`, the “% Inhibition” value worked out at 5%.

As to `CC(CNc1ccccn1)N1CCOCC1C` (configuration not stated), the “% Inhibition” value was -5%.

Regarding `c1ccc2c[n+](Cc3ccc4ccccc4n3)ccc2c1`, the “% Inhibition” value was 50%.

Turning to `COc1ccccc1C(=O)NC1=C(C)Nc2ncnn2[C@H]1c1c[nH]c2ccccc12`, the “% Inhibition” value is given as -5%.

Turning to `Cc1c(C(=O)NC2CC2)cc(-c2ccccc2)n1C`, the “% Inhibition” value came out at -3%.

For `Cc1nnc2sc(Nc3ccccc3)nn12`, the “% Inhibition” value was -2%.

For the compound `CC(=O)c1cccc(NC(=O)c2nonc2C)c1`, the “% Inhibition” value is on record as -11%.

For `COc1cccc(NC(=O)N2CC(O)CC2C2CCCCC2)c1` (configuration not stated), the “% Inhibition” value is listed as -3%.

`CCOc1ccccc1NC(=O)Cc1c(C)nc2nc(-c3cccnc3)nn2c1C`: the “% Inhibition” value is 0%.

For the compound `CC(C)[C@H](Nc1ccc2nccnc2n1)c1nnc2n1CCC2`, the “% Inhibition” value stood at -8%.

Consider `CN(C(=O)Cc1cc(Br)ccc1F)c1nncn1C`, for which the “% Inhibition” value was found to be 9%.

Regarding `COc1cc(C(=O)Nc2scnc2C)cc(OC)c1OC`, the “% Inhibition” value is -1%.

`Cc1nonc1N(Cc1ccc(Cl)cc1Cl)S(=O)(=O)c1ccccc1`: the “% Inhibition” value is -22%.

On to `CC1CCC(C)(NC(=O)Nc2ccn(C(C)C)n2)CC1` (configuration not stated), for which the “% Inhibition” value is on record as -11%.

Regarding `C[C@H](C#N)CNc1ncc(Br)cn1`, the “% Inhibition” value is recorded as 1%.

As to `Cc1cc(OC[C@@H](O)CNC(C)(C)CC(C)(C)C)cc(C)c1Cl`, the “% Inhibition” value is recorded as 67%.

Take `COc1ccccc1N1CCN(Cc2nc3ccccc3c(=O)n2-c2ccc(F)cc2)CC1`: the “% Inhibition” value is on record as 6%.

Turning to `CC(C)N1CCO[C@H](C(=O)Nc2c[nH]nc2-c2ccccc2)C1`, the “% Inhibition” value was -5%.

Regarding `O=S(=O)(c1ccccc1)N1CCC(Nc2ccc(Br)cc2)CC1`, the “% Inhibition” value was 10%.

Regarding `Cc1cccc(CN2C(=O)[C@@H]3CCCN3c3ccc(C#N)cc32)c1`, the “% Inhibition” value turned out to be 0%.

As for `O=C(CNC(=O)[C@H]1CC[C@H](CNS(=O)(=O)c2ccccc2)CC1)N1CCN(c2ccccc2)CC1`, the “% Inhibition” value is reported as 4%.

In the case of `CCO[C@@H](C)C(=O)Nc1n[nH]c(Cc2cccc(F)c2)n1`, the “% Inhibition” value is on record as -1%.

With `COc1ccccc1-n1c(=O)n(C2CCCC2)c(=O)c2c1ncn2Cc1ccccc1Cl`, the “% Inhibition” value is reported as 37%.

For the compound `Cc1ccc(C(=O)N[C@@H](C)CCc2ccccc2)cc1S(=O)(=O)N1CCN(C)CC1`, the “% Inhibition” value was -20%.

Take `CCOC(=O)c1ncn(C2CCN(C(=O)c3cccc(Cn4ccnc4)c3)CC2)c1N`: the “% Inhibition” value was -3%.

For the compound `CCN(CC)CCCNC(=O)[C@H]1CCCN(c2nc3ccccc3n(Cc3ccccc3)c2=O)C1`, the “% Inhibition” value is 0%.

For `O[C@H]1Cc2ccccc2[C@H]1Nc1nc(-c2ccccn2)nc2c1CCNC2`, the “% Inhibition” value is 13%.

With `Cc1ccc(S(=O)(=O)c2ccc3c(c2)Oc2ccccc2N3)cc1`, the “% Inhibition” value was -10%.

In the case of `Cc1coc(-c2cc(NC(=O)N(CCO)CC(F)F)ccc2C)n1`, the “% Inhibition” value was -5%.

Regarding `CC[C@H]1C[C@@H]1CNC(=O)c1cccc(NC(=O)c2ccco2)c1`, the “% Inhibition” value stood at -7%.

Consider `COc1cc(CNCc2cccs2)ccc1OCc1ccccc1C`, for which the “% Inhibition” value turned out to be -7%.

Turning to `CCn1cnc2c(N3CCC[C@H](c4ccncc4)C3)ncnc21`, the “% Inhibition” value is 68%.

As for `COc1ccc(-c2c(-c3cccc(OC)c3)[nH]c3c2c(=O)[nH]c(=O)n3C)cc1`, the “% Inhibition” value came out at 74%.

Consider `CCN(CC(C)(C)O)C(=O)C1CCCCCC1`, for which the “% Inhibition” value is reported as -9%.

Turning to `Cc1ccc(S(=O)(=O)N2CCCC(=O)c3ccccc32)cc1`, the “% Inhibition” value worked out at -3%.

As for `Cc1ccccc1C(=O)NCC(=O)NCCc1c[nH]c2ccccc12`, the “% Inhibition” value was -7%.

Turning to `CCOC(=O)CNc1ccc(F)c(Cl)c1`, the “% Inhibition” value is -6%.

Turning to `CN1CCC(n2ncc3[nH]c(-c4ccc(C(F)(F)F)cc4)nc32)CC1`, the “% Inhibition” value is 96%.

With `CCn1cc(CN2C(=O)C3CCCCC3C2=O)c(C)n1` (configuration not stated), the “% Inhibition” value was -3%.

Consider `Brc1ccc(NCc2[nH]nnc2-c2ccccc2)cc1`, for which the “% Inhibition” value is reported as 2%.

For `Cn1nnc(Cn2nnc(-c3ccccc3)n2)n1`, the “% Inhibition” value is -11%.

As for `CCNC(=O)c1nc(-c2ccncc2)cs1`, the “% Inhibition” value was -21%.

Regarding `CCC(C)C(NC(=O)c1ccccc1NC(=O)c1ccco1)C(=O)N1CCCCCC1` (configuration not stated), the “% Inhibition” value was -9%.

As to `COc1ccc(C)cc1NC(=O)C[C@H]1CCN(S(C)(=O)=O)C1`, the “% Inhibition” value was 0%.

Turning to `O=C(NC1CCN(Cc2ccco2)CC1)c1ccco1`, the “% Inhibition” value is -9%.

Regarding `c1ccc(N2CCN(C3CCN(Cc4ccncc4)CC3)CC2)cc1`, the “% Inhibition” value is -6%.

As for `O=C(Nc1ccccc1Cl)N1CCC(N2CCc3sccc3C2)CC1`, the “% Inhibition” value worked out at 37%.

In the case of `N#Cc1nc(COc2cccc(Cl)c2)oc1NC[C@H]1CCCO1`, the “% Inhibition” value is -1%.

For `CN(C)CCNCc1ccc(Cl)c(Cl)c1`, the “% Inhibition” value came out at -11%.
